Screening data from PubChem BioAssay.
HIV RNase H inh-1: HIV-1 RT RNase H inhibitors, primary screen, biochemical, fluorescence. Gag-Pol polyprotein (Human immunodeficiency virus type 1 group M subtype B (isolate …. RT-RNase H RNA/DNA duplex cleavage. inhibition, % at 10 µM. 65,000 compounds, 1.9% hits. AID 565, 2006; in the data active = inhibition above about 50%
HIV RNase H inh-2: HIV-1 RT RNase H inhibitors, retest, confirmation, biochemical; AID 651, 2007; Recombinant RT RNase H, fluorescent RNA/DNA duplex cleavage; shares compounds with HIV RNase H inh-1; 1,000 compounds, 39% hits; inhibition, % at 10 µM; in the data active = inhibition above about 48%
* = called active by the depositor. Many of the other results were omitted from the sample, so hits are more common in it than they were.

How did O=C1CC(c2nc3ccccc3[nH]2)CN1c1cccc(C(F)(F)F)c1 (centres undefined) do in these assays?
HIV RNase H inh-1: -5.5

How did COc1ccc(CCNC(=O)CSc2nnnn2-c2ccccc2OC)cc1OC do in these assays?
HIV RNase H inh-1: -12.4

Results for Cn1c(-c2ccc3c(c2)OCO3)cnc1NC(=O)CCC(=O)NCCc1ccccc1 ?
HIV RNase H inh-1: 84.2*; HIV RNase H inh-2: 41.7

How did CC(=O)Nc1c(C(=O)O)oc2ccc(Cl)cc12 do in these assays?
HIV RNase H inh-1: 1.6

What do the screens show for `Cc1cccc(NC(=O)c2cc(NC(=O)c3ccco3)ccc2N2CCCCC2)c1`?
HIV RNase H inh-1: 73.1*; HIV RNase H inh-2: inconclusive

How did CC(=O)c1c(C)cc(C)c(CSc2nc(C)cc(=O)[nH]2)c1C do in these assays?
HIV RNase H inh-1: -14.7

Results for COC(=O)c1cc(NC2c3ncccc3C(=O)N2Cc2ccccc2)cc(C(=O)OC)c1 (centres undefined) ?
HIV RNase H inh-1: -6.5

How did Cc1nnc2sc(-c3ccc(NC(=O)c4cccnc4)cc3)nn12 do in these assays?
HIV RNase H inh-1: 2.5

What do the screens show for `COc1ccc(NC(=O)c2ccco2)cc1N`?
HIV RNase H inh-1: -14.8

What do the screens show for `O=C(Nc1sc2c(c1C(=O)NC1CC1)CCCCCC2)c1ccco1`?
HIV RNase H inh-1: 28.6

How did CCOC(=O)c1ccc(NC(=O)CC2SC(=NC)N(C)C2=O)cc1 (centres undefined) do in these assays?
HIV RNase H inh-1: -3.4

How did O=C(NCCc1ccccc1)c1c(O)c2cccc3c2n(c1=O)CC3 do in these assays?
HIV RNase H inh-1: 73.6*; HIV RNase H inh-2: 83.9*

How did COC(=O)C(C(=O)OC)N1C(=O)CCC1=O do in these assays?
HIV RNase H inh-1: -10.9

What do the screens show for `Cc1ccc(N2C(=O)CC3(CC4C=CC3C4)C2=O)cc1` (centres undefined)?
HIV RNase H inh-1: -9.7

What do the screens show for `Cc1ccc(-c2cc(C(F)F)n3ncc(C(=O)NCc4ccco4)c3n2)cc1`?
HIV RNase H inh-1: 70.3*; HIV RNase H inh-2: 73.8*

What do the screens show for `CCCc1c(O)nc(SCCN(CC)CC)n(C(=O)c2ccccc2)c1=O`?
HIV RNase H inh-1: 0.6

How did CCCCOc1ccc(NC(=O)c2cnc(C)cn2)cc1 do in these assays?
HIV RNase H inh-1: 1.9

How did Cc1sc2nc(C(C)Sc3nnc(C)n3-c3ccccc3)[nH]c(=O)c2c1C (centres undefined) do in these assays?
HIV RNase H inh-1: -9.1

Results for CCOc1ccccc1C1CC(c2ccc(F)cc2)Nc2nc(N)nn21 (centres undefined) ?
HIV RNase H inh-1: -3.6

How did Cc1cc(C(=O)Nc2sc(C)c(C)c2C#N)no1 do in these assays?
HIV RNase H inh-1: 23.1

Results for COc1ccc(-c2nnc(SCC(=O)N3CCCC3)o2)cc1OC ?
HIV RNase H inh-1: 4.4

What do the screens show for `COc1ccc(S(=O)(=O)N2CCN(Cc3ccccc3)CC2)cc1`?
HIV RNase H inh-1: -4.1

How did CC1CCN(c2c(NCc3ccc(C(=O)NCC4COc5ccccc5O4)cc3)c(=O)c2=O)CC1 (centres undefined) do in these assays?
HIV RNase H inh-1: 2.2

Results for Cc1nn(C(=O)c2ccccc2)c2c1C(=O)CC(C)(C)C2 ?
HIV RNase H inh-1: -4.1

How did CCOc1ccc2sc(NS(=O)(=O)c3ccc(OC)c(OC)c3)nc2c1 do in these assays?
HIV RNase H inh-1: -17.0

What do the screens show for `CC1(C)CN=C(N2CCN(C3=NCC(C)(C)S3)CC2)S1`?
HIV RNase H inh-1: -7.5

What do the screens show for `COc1ccc(CNC(=O)c2c(O)c3cccc4c3n(c2=O)CCC4)cc1OC`?
HIV RNase H inh-1: -47.3

Results for O=c1[nH]c2cc3c(cc2cc1CN(CCCO)Cc1nnnn1Cc1ccc(F)cc1)OCO3 ?
HIV RNase H inh-1: -22.6

What do the screens show for `CC(=O)c1cc(OC(=O)c2ccncc2)ccc1OC(=O)c1ccncc1`?
HIV RNase H inh-1: 10.8

Results for O=C(CSc1nnc(CNc2ccccc2)o1)c1ccc2c(c1)OCCO2 ?
HIV RNase H inh-1: -81.3

Results for Cc1sc2nc(C(C)Nc3ccccc3N3CCOCC3)[nH]c(=O)c2c1C (centres undefined) ?
HIV RNase H inh-1: 65.0*; HIV RNase H inh-2: 78.3*

Results for COC(=O)c1c(NC(=O)c2ccco2)sc(C)c1C ?
HIV RNase H inh-1: 9.0

What do the screens show for `O=C(Nc1cccc(C(F)(F)F)c1)N1CCC(c2nc(-c3ccc(F)cc3)no2)CC1`?
HIV RNase H inh-1: 67.3*; HIV RNase H inh-2: 47.2

How did Cc1ccc(-c2cc(C(F)(F)F)n3ncc(C(=O)NCc4ccco4)c3n2)cc1 do in these assays?
HIV RNase H inh-1: 62.6*; HIV RNase H inh-2: 42.0

How did Cc1cccc(N2CCN(C(=O)CCCOc3ccccc3)CC2)c1C do in these assays?
HIV RNase H inh-1: -6.6

What do the screens show for `O=C(CN1CCN(C(c2ccccc2)c2ccccc2)CC1)NC(=O)NCc1ccco1`?
HIV RNase H inh-1: 9.4

How did Cc1c(NC(=O)Oc2ccccc2)sc(=S)n1C do in these assays?
HIV RNase H inh-1: 58.9*; HIV RNase H inh-2: 5.6

Results for N#CC1=C2SCN(Cc3ccccc3)CN2C(=O)CC1c1ccc2c(c1)OCO2 (centres undefined) ?
HIV RNase H inh-1: -24.5
